GLP1R ag – GLP-1 receptor (human) agonism; AID 624172; Potency, µM (doses to about 45.6 µM), for inactives: at the highest dose activation, hits mostly activators; P43220; 0.007% of 380,000 active; HEK293 GLP-1R CRE-luciferase, luminescence, 4-6 h; cells express a hypersensitive GLP-1R form; also: % of control where 0% means no effect
Target sequence (P43220 whole entry, looked up): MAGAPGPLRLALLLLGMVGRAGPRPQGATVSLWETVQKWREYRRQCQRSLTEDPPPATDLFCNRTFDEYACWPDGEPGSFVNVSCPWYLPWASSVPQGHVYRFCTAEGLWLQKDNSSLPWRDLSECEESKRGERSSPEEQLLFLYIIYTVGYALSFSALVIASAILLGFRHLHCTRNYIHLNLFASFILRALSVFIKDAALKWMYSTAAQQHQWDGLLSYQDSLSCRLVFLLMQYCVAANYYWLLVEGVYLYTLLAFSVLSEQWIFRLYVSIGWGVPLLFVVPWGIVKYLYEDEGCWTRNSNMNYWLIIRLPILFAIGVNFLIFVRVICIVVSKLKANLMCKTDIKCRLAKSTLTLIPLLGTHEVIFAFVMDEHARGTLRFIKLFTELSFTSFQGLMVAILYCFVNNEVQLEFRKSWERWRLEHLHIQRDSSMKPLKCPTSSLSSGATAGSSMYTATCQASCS
Mito fusion act – blocks mitochondrial division or promotes mitochondrial fusion. S. cerevisiae fusion-defective mutant growth rescue, CellTiterGlo 48 h. Potency, µM (titrated, usually from 46.1 µM), inactives show at the top dose growth rescue (activation), actives largely listed as activators. 0.23% of 320,000 active. AID 485298; also: % of control where 0% means no effect; nearly all actives have a fitted effect of over 45% in size
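Growth-rescue viability read-out: after 48 h at the non-permissive 37C in glycerol/ethanol YPEG, yeast mitochondrial fusion mutants are measured by CellTiterGlo luminescence; compounds (23 nl pinned per well) restoring growth score as division inhibitors or fusion activators.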
HEK293 tox – cytotoxic in the GLP-1 receptor inverse agonist counter-screen; HEK293 cAMP-luciferase reporter cells, luminescence, 24 h; Potency, µM (top dose mostly 38.3 µM), for inactives: at the top dose activity change, negative = inhibition, usual class: inhibitors; 0.13% of 410,000 active; AID 624418;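 also: loss of luciferase light is scored as toxicity; % is scaled to controls: 0 for no effect and ±100 for the full control effect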
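MLSMR compounds, 24 hr on cells at 37 deg C/5% CO2; luminescence after luciferase reagent (12 min RT). Inhibition counted as the undesired cytotoxic outcome.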
BRCA1 expr act – increases BRCA1 expression; MCF7-BRCA1-FFLuc reporter, luminescence, 48 h; response scale: scaled: vehicle 0%, 10 µM genistein 100%; Potency, µM (doses to about 46.1 µM), without a hit: top-dose activation, usual class: activators; 1.1% of 380,000 active; also: nearly all actives have a fitted effect of over 80% in size
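Using MCF7 cells harboring a BRCA1 firefly luciferase reporter, plated 2 h before compound pinning, the screen measured luminescence after 48 h incubation. Responses were normalized to DMSO and 10 microM genistein, then fitted for concentration-effect.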
GLP1R inv ag – acts as inverse agonist at human GLP-1 receptor; P43220; HEK293 GLP-1R CRE-luciferase, luminescence, 24 h; GLP-1R form is constitutively active; Potency, µM (highest dose often 38.3 µM), without a hit: at the highest dose activity change, negative = inhibition, hits mostly inhibitors; 1.6% of 410,000 active; AID 624417; also: % is scaled to controls: 0 for no effect and ±100 for the full control effect; nearly all actives have a fitted effect of over 55% in size
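Assay principle: reduced luminescence from a cAMP-responsive reporter in HEK293 cells co-expressing a constitutively active GLP-1R. Conditions: 24 hr compound incubation, 37 deg C, 5% CO2.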
An asterisk follows results filed as active; ? = inconclusive; · = no result given; ! = not active in a repeat; [ ] = another dose, or the depositor's remark. Hits are enriched below; roughly 2.8% of the tested compounds scored in any of these assays. Calls follow the shape of the dose curve; as a rule, active = well fitted curve in the direction sought with a large enough effect; inconclusive = small, poorly fitted or top-dose-only effect, or another doubt; inactive = no such curve, though single readings can be large; an effect the other way counts as inactive or inconclusive. Potency is read from the fitted curve at half-maximal effect.

SMILES | GLP1R ag | Mito fusion act | HEK293 tox | BRCA1 expr act | GLP1R inv ag
CC(=O)CSc1nc2ccccc2o1 | 6% | 2% | 2% | 83% | 1%
COCCn1c(C)cc(C(=O)COC(=O)c2cccnc2SC)c1C | -1% | · | -12% | 8.9µM* | ?
Cc1ccc(Nc2nc(N)nc(CSc3nc(C)cc(C)n3)n2)cc1 | 14% | -1% | 6% | -16% | 160%
CC(=O)c1ccc(N2CCN(CC3CCCCC3)CC2)cc1 | -2% | 4% | 13% | -9% | 16%
CC(C)(C)c1cc(C(=O)NNc2cc(C(F)(F)F)ccc2Cl)n(Cc2ccccc2)n1 | 3% | 5% | -81% | -68% | 4µM*
COc1ccc(N(C)C(=O)c2nc(-c3cccc(F)c3)n3c2CCCCC3)c(OC)c1 | · | · | -14% | · | ?
c1ccc(CSc2ccc(-c3cccs3)nn2)nc1 | 2% | 1% | -2%[0.307 µM] | 7.9µM* | -9%[0.307 µM]
BrC(=C\c1ccccc1)/C=N/N1CCN(c2ccccn2)CC1 | 9% | 17% | 6% | 55% | -8%
Cc1ccc2c(c1)nnn2C1CCN(S(=O)(=O)c2ccc(C(=O)N3C(C)CCCC3C)cc2)CC1 (centres undefined) | 0% | 3% | -9% | -77% | 4µM*
O=C(NCCc1ccccc1)c1n[nH]c2ccccc12 | 13% | 10% | 4% | 3.2µM* | ?
Nc1nc(-c2ccccc2)c(CCCOc2ccc(NC(=O)CBr)cc2)c(=O)[nH]1 | 3% | · | 10µM* | -17% | 26%
COc1ccc2c(c1)O[C@@]1(CCCC[C@@H]1C)CC2=O | -1% | 11% | -31% | -6% | ?
Cn1c(N2CCN(S(=O)(=O)c3ccc(F)cc3)CC2)nc2ccccc21 | 8% | 11µM* | -9% | -12% | 0%
O=C(Nc1scc(-c2ccc(F)cc2)c1C(=O)O)c1ccco1 | 6% | 0% | -9% | 92% | 2%
CCc1ccc(N2C=C(C(=O)OC)C(c3cccc4ccccc34)C(C#N)=C2N)cc1 (centres undefined) | · | · | -13% | · | 1µM*
CCCCN(CCCC)C(=O)c1c[nH]c2ccc(S(=O)(=O)Nc3cccc(Cl)c3C)cc2c1=O | · | -3% | -12% | · | ?
CC(C)C(=O)NCCc1c[nH]c2ccccc12 | 0% | 0% | 14% | 27% | 29%
O=C(Nc1nc2c(s1)CCCC2)c1cccs1 | -8% | 0% | -16% | ? | 10µM*
Cc1ccc(C)c(N2CCN(C(=O)CCCN3C(=S)NC(C)(C)CC3C)CC2)c1 (centres undefined) | 7% | -3% | ? | -53% | 11µM*
Cc1c(C(=O)Nc2cnccn2)oc2ccccc12 | 9% | 7% | -20% | -52% | 6%
S=c1[nH]c(-c2ccc(Br)cc2)cn1CCc1ccccc1 | 5% | -2% | 14% | 3% | 10%
CCc1ccc(NC(=O)C(=O)NCc2ccccn2)cc1 | 3% | 1% | -3%[7.66 µM] | 3.5µM* | 20%[7.66 µM]
COc1ccc2c(c1OC)C(=O)N1c3ccccc3C(=O)N(c3ccccc3)C21 (centres undefined) | -15% | 2% | ? | -17% | ?
O=C1CC(N2CCN(c3ccccn3)CC2)C(=O)N1c1ccc(F)cc1 (centres undefined) | 1% | 1% | 4% | 0% | 0%
O=C1C(=O)N(C2CCNCC2)CCN1Cc1ccccc1 | · | · | 6% | · | 0%
SMILES | GLP1R ag | Mito fusion act | HEK293 tox | BRCA1 expr act | GLP1R inv ag
COC(=O)C1=C/C=C\CN(C(c2ccccc2)c2ccccc2)/C=C\1C(=O)OC | 1% | · | 0% | -23% | 10µM*
C/C(=N\NC(=O)c1ccccc1)c1cccc(Br)c1 | 4% | 4% | -13% | 10µM* | 3%
CC(=O)Nc1ccc(NC(=O)CCCSc2nc3ccccc3[nH]2)cc1 | 13% | 5% | -2% | 0% | 0%
Cc1oncc1C(=O)Nc1ccc(C(F)(F)F)cc1 | -1% | 21µM*! | -6% | 67% | ?
O=c1c2ccccc2nc(-c2ccco2)n1Cc1ccccc1 | ? | 14% | -13% | 7.9µM* | ?
CCOC(=O)C1=C(CN(CC)Cc2ccccc2)NC(=O)NC1c1ccc(OC)cc1 (centres undefined) | · | · | -7% | · | ?
O=C(c1cc2ccc3cccnc3c2[nH]1)N1CCCCC1 | · | · | 4% | · | 6.3µM*
COP(=O)(CC(=O)c1ccccc1)CC(=O)c1ccccc1 | 5% | 9% | -8% | 16% | -16%
CN(Cc1ccccc1)C(=O)c1ccc(NC(=O)Cc2cccc(NC(=O)C3CCN(C(=O)C4CC4)CC3)c2)cc1 | 10% | 5% | ? | 44% | 24%
COc1ccc(C(CC(=O)c2ccccc2)S(=O)(=O)c2ccc(C)cc2)cc1 (centres undefined) | 1% | 0% | -13% | 10µM* | 9%
CC#CCCCC(=O)Nc1ccc(C(=O)O)cc1 | 3% | -2% | 11% | 0% | 0%
CC1CCCCN1C(=O)COC(=O)c1n[nH]c2ccccc12 (centres undefined) | 5% | -5% | 5% | 10µM* | -19%
CC(C)(C)c1cc(C(=O)NC2CC2)n(Cc2ccc(F)cc2)n1 | 10% | -3% | -3% | -6% | ?
Cc1cc(Cl)ccc1NC(=S)NCc1ccccc1 | 3% | 8% | -7% | 2% | 11µM*
O=C(Nc1ccccc1Sc1ccccc1)c1ccccc1 | 5% | 15% | 22% | -2% | 11µM*
O=C(COc1ccc(F)cc1)N1CCC(c2ccccc2)C1 (centres undefined) | 5% | 1% | 5% | ? | -13%
Cc1cc(OCc2cc(C(=O)N(C)CCc3cnn(C)c3)no2)cc(C)c1Cl | 14% | 5% | -17% | 10µM* | ?
COC(=O)c1ccccc1NC(=O)Cn1cc2c(n1)CCC(C)C2 (centres undefined) | 8% | 12% | 5% | 0% | 15%
COc1ccc(-c2nnc(-c3ccc(C)cc3)o2)cc1 | 14% | 10% | -14% | 2.8µM* | 23%
CCOc1ccc(-c2ccc(SCC)nn2)cc1 | 0% | 10% | 9% | 57% | ?
O=C(N=C1N=C2C=CC=CN2Cc2ccccc21)c1ccc(S(=O)(=O)N2CCOCC2)cc1 | 15% | -1% | -15% | 10µM* | 17%
Cc1ccc(-n2ncc(C#N)c2N)cc1 | 6% | -5% | -13% | 10% | -7%
O=S(=O)(NCc1ccccn1)c1cc(C(F)(F)F)ccc1Cl | -4% | 0% | 18% | -11% | -20%
O=C(O)c1ccccc1C(=O)Nc1ccc(Nc2ccc([N+](=O)[O-])cc2[N+](=O)[O-])cc1 | 10% | 15% | -25% | -5% | 28%
O=C(COc1ccccc1)c1ccccc1 | 14% | · | -5% | ? | 4%
CN1CCN(c2ccc(NC(=O)c3ccc4ccccc4c3)cc2)CC1 | 1% | 4% | 64% | 0% | 2µM*
